Screening data deposited in PubChem BioAssay by Broad Institute.
aSyn 5UTR act: Activators working through SNCA 5'UTR binding (MLPCN); alpha-synuclein 5'UTR reporter, activators screen; hit rate 7.1% among 300,000; activity score, % (tested at 7.5 µM), hits read low; in the data active = activity score below about -60%
* marks the source's active call; other numbers are inactive results. Not all results are given here.

Screening Cc1ccc(OC(=O)c2sc3ncn(C)c(=O)c3c2C)cc1 returned aSyn 5UTR act -120*.
Cc1nn(C)c(C)c1C(C)NC(=O)c1cc(COc2ccc(F)c(F)c2)on1 (stereo not given) was read as aSyn 5UTR act -68*.
`Cc1cccc(-c2cccc(NC(=O)C3CCCN(C(=O)c4csc(C)n4)C3)c2)c1` (stereo not given) gave aSyn 5UTR act -70*.
For Cc1cccc(N/N=C/c2ccc(C)s2)c1 the results were aSyn 5UTR act -180*.
Screening CCOc1ccc(Nc2nc(N)nc(CCl)n2)cc1 returned aSyn 5UTR act 96.
CN(C)c1ccc(NC(=O)/C=C/c2ccccc2Cl)cc1 was read as aSyn 5UTR act -161*.
`O=C(NC(=S)NC1CCCC1)c1ccccc1` gave aSyn 5UTR act -126*.
`O=C(Nc1ccc(SC(F)F)cc1)C12CCC(CC1)C2` gave aSyn 5UTR act -80*.
`Cc1cn(-c2ccc(Br)cc2)[nH]c1=O` gave aSyn 5UTR act -79*.
For N=c1oc2c3c4c(cc2cc1C(=O)Nc1ccccc1)CCCN4CCC3 the results were aSyn 5UTR act -276*.
Screening O=[N+]([O-])c1cc(Cl)cc2c1nc(NCCO)c1ccccc12 returned aSyn 5UTR act -207*.
For CC(C)(C)c1ccc(NC(=O)CSc2nnc(-c3n[nH]c4ccccc34)o2)cc1 the results were aSyn 5UTR act -129*.
Screening CC(C)C(=O)OCC(=O)Nc1ccc(N=Nc2ccccc2)cc1 returned aSyn 5UTR act -186*.
For O=C1C=C(c2ccc3[nH]ccc3c2)CCC1 the results were aSyn 5UTR act -151*.
For C/[N+]([O-])=C/c1c(OCc2ccc(Cl)cc2Cl)ccc2ccccc12 the results were aSyn 5UTR act -72*.
For O=C(NCC1CCCO1)c1cc(-c2ccccc2)on1 (stereo not given) the results were aSyn 5UTR act -362*.
`O=C(Nc1ccc2c(c1)ncn2C1CCCCC1)c1ccco1` gave aSyn 5UTR act -117*.
Clc1ccc(-c2nnc(SCc3ccon3)o2)c(Cl)c1 was read as aSyn 5UTR act -69*.
`Cc1ccc(NC(=S)N=Nc2c(O)n(C)c3ccc(S(=O)(=O)N4CCOCC4)cc23)cc1C` gave aSyn 5UTR act 77.
`Cc1cccn2cc(COc3cccc([N+](=O)[O-])c3)nc12` gave aSyn 5UTR act -65*.
COc1ccc2nc(NC(=O)CSc3ccccc3)sc2c1 was read as aSyn 5UTR act -128*.
`O=C(c1cc2cc(Br)ccc2[nH]1)N1CCc2ccccc21` gave aSyn 5UTR act -76*.
NC(=O)N=Nc1c2[nH]c3ccccc3nc-2c2ccccc12 was read as aSyn 5UTR act active.
Screening COc1ccc(-c2nc3ccccn3c2C=O)cc1 returned aSyn 5UTR act -110*.
CCOc1ccc(N(CC(=O)Nc2cc(C)cc(C)c2)S(C)(=O)=O)cc1 was read as aSyn 5UTR act -88*.
C=CCN1C(=O)C(=O)N(Cc2nc3ccccc3s2)C1=O was read as aSyn 5UTR act -118*.
Screening O=C(CCCCl)Nc1nc(-c2ccc3c(c2)OCCO3)cs1 returned aSyn 5UTR act -117*.
`COc1cccc(-c2ccc3c(N)c(C(=O)NC4CC4)sc3n2)c1` gave aSyn 5UTR act -76*.
`O=[N+]([O-])c1nn(-c2ccccc2)n(O)c1=NC1CCN(Cc2ccccc2)CC1` gave aSyn 5UTR act 76.
Screening Cc1nc(Nc2ccncc2)c2oc3ccccc3c2n1 returned aSyn 5UTR act -66*.
For COc1ccc(/C(C)=N/NC(=O)c2ccccc2N)cc1 the results were aSyn 5UTR act -92*.
For CC(C)(C)NC(=S)NNC(=O)c1ccc2ncccc2c1 the results were aSyn 5UTR act -134*.
For Cc1cc(C(=O)CSc2nnnn2-c2ccccc2)c(C)n1-c1ccc2c(c1)OCO2 the results were aSyn 5UTR act -91*.
For COc1ccc(CC(=O)NCc2ccccc2)cc1 the results were aSyn 5UTR act -154*.
`O=C(O)c1ccc(/C=N/Nc2cccc(C(F)(F)F)c2)cc1` gave aSyn 5UTR act -137*.
Screening O=C(Nc1nnc(C2CCCCC2)s1)c1cccs1 returned aSyn 5UTR act -163*.
For CN1/C(=C/C(=O)c2ccc(Cl)cc2)Sc2cc3c(cc21)OCO3 the results were aSyn 5UTR act -160*.
For O=C(Nc1ccc2c(c1)OCO2)N1CCN(c2ccccc2Cl)CC1 the results were aSyn 5UTR act -187*.
`Cc1ccc(NC2=C/C(=N/S(=O)(=O)c3cccs3)c3ccccc3C2=O)cc1C` gave aSyn 5UTR act -155*.
O=C(Nc1nnc(S(=O)(=O)N2CCN(c3ccc(F)cc3)CC2)s1)c1ccccc1 was read as aSyn 5UTR act -63*.
`COc1ccc(/C=C/C(=O)C(C(N)=O)=C2SCCS2)cc1` gave aSyn 5UTR act -109*.
For O=[N+]([O-])c1cccc(-c2ccc(C(=S)N3CCOCC3)o2)c1 the results were aSyn 5UTR act -107*.
`O=C(O)c1cc(N/N=C/c2ccc(-c3ccccc3)cc2)ccc1Cl` gave aSyn 5UTR act -202*.
Screening O=[N+]([O-])c1ccc(NNC(=S)Nc2ccccc2)cc1 returned aSyn 5UTR act -122*.
For Cc1nc(C)c(-c2csc(Nc3ccccn3)n2)s1 the results were aSyn 5UTR act -85*.
`Cc1cccc(OCCn2c(=O)oc3ccc(C)cc32)c1` gave aSyn 5UTR act -110*.
`COc1cccc(C2c3c(oc4ccccc4c3=O)C(=O)N2Cc2ccco2)c1` (stereo not given) gave aSyn 5UTR act -99*.
Screening Cc1ccc(C(=O)CSc2nnc(N)s2)c(C)c1 returned aSyn 5UTR act -92*.
`Cc1cccc(Cc2nnc(CCC(=O)N(CC3CC3)CC3CCCO3)o2)c1` (stereo not given) gave aSyn 5UTR act -112*.
`O=C(Cc1cnn(-c2ccccc2)c1)c1ccc(O)c(O)c1O` gave aSyn 5UTR act -81*.
Screening CCS(=O)(=O)c1nc(S(=O)(=O)c2ccc(C)cc2)c(N2CC(C)OC(C)C2)s1 (stereo not given) returned aSyn 5UTR act -105*.
Screening COc1cccc(/C=N/Nc2cc(N3CCOCC3)ncn2)c1O returned aSyn 5UTR act 72.
CCOc1ccc(S(=O)(=O)NCc2ccccn2)cc1NC(=O)c1ccccc1F was read as aSyn 5UTR act 76.
`COC(=O)C1C(=O)c2c([nH]c(C(=O)OC3CCCC3C)c2C)CC1C` (stereo not given) gave aSyn 5UTR act -168*.
`Nc1ccc2nn(-c3ccc(F)cc3)nc2c1` gave aSyn 5UTR act -108*.
For Cc1ccc2nc(N3C(=O)C(O)=C(C(=O)c4ccco4)C3c3cccs3)sc2c1 (stereo not given) the results were aSyn 5UTR act -187*.
For CCOC(=O)c1ccc(NC(=O)c2cc3c(s2)CCC3)cc1 the results were aSyn 5UTR act -154*.
For O=C(Nc1cnc2ccccn2c1=O)c1ccc(F)cc1 the results were aSyn 5UTR act -92*.
For COc1ccc(CCn2c(=N)c(C(=O)NCC3CCCO3)cc3c(=O)n4cccc(C)c4nc32)cc1 (stereo not given) the results were aSyn 5UTR act -116*.
`CCN(CC)c1ccc(NC(=S)NCC2CCCO2)cc1` (stereo not given) gave aSyn 5UTR act -83*.
NC(N)=N/N=C/c1ccc(OCc2ccc(Cl)cc2)cc1 was read as aSyn 5UTR act -66*.
Screening Cn1c(O)c(N=NC(=O)c2ccco2)c2ccccc21 returned aSyn 5UTR act -80*.
CC(=O)c1c(C)[nH]c(C(=O)Nc2cccc(C(F)(F)F)c2)c1C was read as aSyn 5UTR act -100*.
Screening CCn1ncc(Br)c1C(=O)Nc1cc(C)cc(C)c1 returned aSyn 5UTR act -71*.
Screening O=S(=O)(c1ccc(Cl)cc1)N1c2ccccc2Oc2nc3ccccc3nc21 returned aSyn 5UTR act -96*.
Screening CC(C(=O)OCc1nnc(-c2ccccc2)o1)N1C(=O)C2CCCCC2C1=O (stereo not given) returned aSyn 5UTR act -63*.
For CS(=O)(=O)N1N=C(c2ccc(Cl)cc2)CC1c1cccs1 (stereo not given) the results were aSyn 5UTR act -178*.
For O=C(Nc1ccc(Nc2ccccc2)cc1)c1cccc(F)c1 the results were aSyn 5UTR act -265*.
